These results are taken from PubChem BioAssay (NCATS).

Unmarked numbers belong to inactive results. Inconclusive results are not listed. The source made the active and inactive calls. Unless noted, calls follow the shape of the dose curve; as a rule, active = well fitted curve in either direction with a large enough effect (not every such curve was filed as active); inconclusive = small, poorly fitted or top-dose-only effect, or another doubt; inactive = flat fitted curve, though single readings scatter. Some results are limits rather than exact numbers.

Experiment [1] concerns the target Lysosomal acid glucosylceramidase (Homo sapiens) (UniProt P04062). Briefly: Glucocerebrosidase-p2 (AID 348; in the data active = potency below about 10 µM; also: potency is read from the fitted curve at half-maximal effect). Particulars: purified GBA, blue fluorogenic substrate, 40 min. In short, it runs like this:
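Normal human glucocerebrosidase (0.2 nM) with blue fluorogenic substrate (80 uM final) in citrate/phosphate pH 5.9 with 10mM sodium taurocholate, 0.01% tween-20; 40 min RT, NaOH/glycine stop; fluorescence Ex 365/Em 440; AC50 from a titration from 0.6 nM upwards.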

A short description of experiment [2]: AP1 Signaling Pathway (AID 357).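 Also: ME-180 reporter cells stimulated with EGF at its EC50 level; % is scaled to controls: 0 for no effect and ±100 for the full control effect.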 Particulars: ME-180 AP-1-bla reporter, EGF-induced, beta-lactamase ratio, 5 h; at 7.69 µM (top of the series) unless noted. In short, it runs like this:
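Titration-series screen for positive or negative modulators of EC50 EGF-induced signaling in ME-180 cells carrying an AP-1-driven beta-lactamase reporter. After 5 hours at 37 degrees Celsius, CCF4 460nm/530nm emission ratio gave %Activity; AC50 values derived.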

The target of experiment [3] is Cytochrome P450 1A2 (Homo sapiens) (UniProt P05177). The experiment is described as follows: p450-cyp1a2 (AID 410; calls by dose curve; also: potency is read from the fitted curve at half-maximal effect;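 as to activity change, negative = inhibition: -100% = full effect of reference inhibitor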). Particulars: recombinant CYP1A2, luciferin-ME demethylation, luminescence; series mostly up to 11.4 µM. The essentials: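 Luminescent demethylation readout: Luciferin-ME (100uM, equal to Km) turned over by 20nM CYP1A2 for 60 min at room temperature after NADPH regeneration addition, following 10 min compound preincubation. Normalization used 57 uM furafylline as full inhibition.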
Chain of Cytochrome P450 1A2 (Homo sapiens) (P05177 whole entry, looked up): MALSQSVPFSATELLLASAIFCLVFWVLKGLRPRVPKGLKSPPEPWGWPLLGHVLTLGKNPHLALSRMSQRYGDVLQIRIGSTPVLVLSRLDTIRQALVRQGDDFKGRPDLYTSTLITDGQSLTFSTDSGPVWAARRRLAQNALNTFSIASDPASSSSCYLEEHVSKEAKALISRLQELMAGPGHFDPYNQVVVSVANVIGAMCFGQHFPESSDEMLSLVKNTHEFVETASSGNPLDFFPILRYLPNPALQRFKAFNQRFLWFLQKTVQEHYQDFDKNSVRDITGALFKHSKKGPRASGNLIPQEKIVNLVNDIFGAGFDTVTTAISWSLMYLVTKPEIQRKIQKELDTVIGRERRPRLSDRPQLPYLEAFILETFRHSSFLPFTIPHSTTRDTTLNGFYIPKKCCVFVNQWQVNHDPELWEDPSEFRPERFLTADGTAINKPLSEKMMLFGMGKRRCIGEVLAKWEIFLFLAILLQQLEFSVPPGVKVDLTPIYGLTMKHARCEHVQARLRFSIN

The nature of experiment [4]: NFAT Signaling Pathway (AID 444).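 Also: carbachol stimulus at about its EC50 of 1 µM final; % is scaled to controls: 0 for no effect and ±100 for the full control effect.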 Particulars: Jurkat NFAT-bla M1, carbachol, beta-lactamase ratio, 5 h; at 7.69 µM (top of the series) unless noted. The essentials:
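Read-out: CCF4 FRET ratio (460 nm/530 nm) after 1 h RT dye loading, used for %activity and AC50 from titration series. Cells: Jurkat NFAT-β-lactamase/M1 line, treated with compound plus 1 uM carbachol for 5 h, 37 °C.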

Experiment [5] in a line: Stat Signaling Pathway (AID 446).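 Also: ME-180 cervical cancer cells given 40 pM IL-6 alongside compound; SIE-controlled beta-lactamase reporter measured as 460/530 nm FRET emission ratio; % is scaled to controls: 0 for no effect and ±100 for the full control effect.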 Particulars: ME-180 (cervical carcinoma) SIE beta-lactamase reporter, IL-6 stimulated, 5 h; at 7.69 µM (top of the series) unless noted. In short, it runs like this:
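Overnight-plated ME-180 cells bearing a STAT Inducible Element beta-lactamase reporter; 5 h co-exposure to compound and 40 pM IL-6; values normalized to 300 pM IL-6 and 125 nM JAK inhibitor controls.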

Experiment [6] has as its target Glucocorticoid receptor (Homo sapiens) (UniProt P04150). Briefly: GR-GFP Redistribution (AID 450;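 active = compounds whose dose series gives a full or clear partial fitted curve of increased nuclear translocation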; also: potency is read from the fitted curve at half-maximal effect). Particulars: U2OS GR-GFP nuclear translocation, laser cytometry, 2 h.
For experiment [7] the target is unchanged. The experiment is described as follows: GR-EFC Redistribution (AID 451; calls by dose curve; also: potency is read from the fitted curve at half-maximal effect). Particulars: CHO-K1 GR-EFC translocation, beta-gal luminescence, 2 h. In short, it runs like this:
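Translocation of GR-ED fusion to nuclear EA restores b-gal, read by luminescence after 1 h room-temperature detection. Engineered CHO-K1 biosensor cells, 1,000/well, exposed 2 h at 37 C to titrations up to 46 uM final.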

Experiment [8] concerns the target Mitogen-activated protein kinase 10 (Mus musculus) (UniProt Q61831). Briefly: JNK3 AlphaScreen Assay (AID 530).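 Also: kinase came from lysate of stimulated human HepG2 cells; signal reports phosphorylation of biotinylated GST-cJun 1-79 at Ser73 with 10 µM ATP; % is scaled to controls: 0 for no effect and ±100 for the full control effect.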 Particulars: JNK3 lysate, c-Jun phosphorylation; series mostly up to 11.4 µM. In short, it runs like this:
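qHTS titrations with 15 min compound pre-incubation before adding ATP (10 uM final). Read-out: AlphaScreen of Ser73-phosphorylated biotin-GST-cJun using HepG2 lysate JNK3 activated by IL-1β and TNFα.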
(Alpha assays give light when donor and acceptor beads are brought close together.)

Experiment [9] addresses 3',5'-cyclic-AMP phosphodiesterase 4B (Homo sapiens) (UniProt Q07343). The experiment is described as follows: qHTS Assay for Inhibitors of PDE-IV (AID 607; active = well fitted activation curve with a large enough effect in the main read-out, with a control signal flat, not every such curve was filed as active; also: % of control where 0% means no effect). Particulars: HEK293 ACTOne CNG channel cells, membrane potential fluorescence; series mostly up to 22.9 µM. In short, it runs like this: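 Live HEK293 cells with a modified cyclic nucleotide-gated (CNG) channel report intracellular cAMP via membrane-potential dye fluorescence (ex 535/em 590 nm). Endogenous PDE-IV was targeted. Compounds were tested at up to 22.9 uM final; RO 20-1724 100 uM served as control.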

For experiment [10], the target named is Cytochrome P450 2C9 (Homo sapiens) (UniProt P11712). The experiment is described as follows: qHTS Assay for Inhibitors and Substrates of Cytochrome P450 2C9 (AID 883; active = well fitted curve in the direction sought with a large enough effect; an effect the other way counts as inactive or inconclusive; also: nearly all actives have a fitted effect of over 60% in size; also: potency is read from the fitted curve at half-maximal effect). Particulars: recombinant CYP2C9, luciferin-H luminescence, 60 min; series mostly up to 11.4 µM. In short, it runs like this:
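Inhibition of CYP2C9 is scored as loss of luminescence, with 57uM sulphaphenazole defining 100% inhibition. Substrate Luciferin-H is used at 100uM, equal to its KM; enzyme at 10nM in 25mM KPO4, 60 min at 37C with NADPH regeneration.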
In general terms: qHTS replaces the single test concentration by a dilution series.

The target in experiment [11] is Cytochrome P450 2D6 (Homo sapiens) (UniProt P10635). Briefly: qHTS Assay for Inhibitors and Substrates of Cytochrome P450 2D6 (AID 891; active = well fitted curve in the direction sought with a large enough effect; an effect the other way counts as inactive or inconclusive; also: potency is read from the fitted curve at half-maximal effect; nearly all actives have a fitted effect of over 60% in size). Particulars: recombinant CYP2D6, luciferin-ME EGE luminescence; series mostly up to 11.4 µM. The essentials: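 Luminescent read-out of luciferin formed by 5 nM human CYP2D6 demethylating 30 uM Luciferin-ME EGE (Km level) over 60 min at room temperature after NADPH regeneration addition. Data normalized to full inhibition by 1.43 uM quinidine.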
Chain of Cytochrome P450 2D6 (Homo sapiens) (P10635 whole entry, looked up): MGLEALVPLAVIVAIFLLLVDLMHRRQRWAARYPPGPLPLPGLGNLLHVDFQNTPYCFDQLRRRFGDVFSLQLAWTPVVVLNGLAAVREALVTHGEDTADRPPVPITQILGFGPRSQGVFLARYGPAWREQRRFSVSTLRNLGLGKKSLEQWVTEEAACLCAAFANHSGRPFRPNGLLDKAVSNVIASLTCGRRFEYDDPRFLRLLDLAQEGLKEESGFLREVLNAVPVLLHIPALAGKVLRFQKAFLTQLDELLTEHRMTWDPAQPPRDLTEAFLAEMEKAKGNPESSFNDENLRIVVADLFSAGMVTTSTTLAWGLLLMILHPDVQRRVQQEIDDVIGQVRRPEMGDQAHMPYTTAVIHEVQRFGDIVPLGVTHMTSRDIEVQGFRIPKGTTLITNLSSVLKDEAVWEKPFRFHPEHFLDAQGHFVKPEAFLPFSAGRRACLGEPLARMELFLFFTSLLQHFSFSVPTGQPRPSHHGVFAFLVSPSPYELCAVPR

Experiment [12] deals with Cytochrome P450 3A4 (Homo sapiens) (UniProt P08684). The experiment is described as follows: qHTS Assay for Inhibitors and Substrates of Cytochrome P450 3A4 (AID 884; active = well fitted curve in the direction sought with a large enough effect; an effect the other way counts as inactive or inconclusive; also: potency is read from the fitted curve at half-maximal effect; nearly all actives have a fitted effect of over 50% in size). Particulars: recombinant CYP3A4, Luciferin-PPXE luminescence; series mostly up to 57.1 µM. In short, it runs like this: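 Luminescent readout of luciferin produced by CYP3A4 (20 nM) dealkylation of Luciferin-PPXE, 25 uM (its KM). NADPH-driven reaction ran 60 min at RT after 10 min compound preincubation; data scaled to 57 uM ketoconazole as 100% inhibition.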
Chain of Cytochrome P450 3A4 (Homo sapiens) (P08684 whole entry, looked up): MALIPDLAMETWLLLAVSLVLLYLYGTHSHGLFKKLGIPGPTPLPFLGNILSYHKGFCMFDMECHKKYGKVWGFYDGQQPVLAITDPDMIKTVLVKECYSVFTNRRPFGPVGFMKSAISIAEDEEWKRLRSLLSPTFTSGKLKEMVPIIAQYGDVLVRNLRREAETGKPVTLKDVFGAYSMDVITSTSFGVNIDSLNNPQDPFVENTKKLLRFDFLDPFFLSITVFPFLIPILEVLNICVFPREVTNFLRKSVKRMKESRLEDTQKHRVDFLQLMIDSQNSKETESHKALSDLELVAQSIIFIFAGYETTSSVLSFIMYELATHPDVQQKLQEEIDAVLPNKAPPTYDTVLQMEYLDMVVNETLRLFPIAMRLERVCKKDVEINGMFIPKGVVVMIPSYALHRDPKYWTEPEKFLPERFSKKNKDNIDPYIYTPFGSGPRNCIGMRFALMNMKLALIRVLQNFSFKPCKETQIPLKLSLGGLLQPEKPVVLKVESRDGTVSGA

For experiment [13] the target is unchanged. Briefly: qHTS Assay for Activators of Cytochrome P450 3A4 (AID 885; active = well fitted curve in the direction sought with a large enough effect; an effect the other way counts as inactive or inconclusive; also: nearly all actives have a fitted effect of over 65% in size). Particulars: recombinant CYP3A4, Luciferin-PPXE luminescence, 60 min; series mostly up to 11.4 µM. In short, it runs like this: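 Using 20nM recombinant human CYP3A4 in potassium phosphate (200mM), substrate Luciferin-PPXE at 25uM, luminescent luciferin detection followed a 60-min RT NADPH reaction; data scaled to 57 uM ketoconazole.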

Chain of Lysosomal acid glucosylceramidase (Homo sapiens) (P04062 whole entry, looked up): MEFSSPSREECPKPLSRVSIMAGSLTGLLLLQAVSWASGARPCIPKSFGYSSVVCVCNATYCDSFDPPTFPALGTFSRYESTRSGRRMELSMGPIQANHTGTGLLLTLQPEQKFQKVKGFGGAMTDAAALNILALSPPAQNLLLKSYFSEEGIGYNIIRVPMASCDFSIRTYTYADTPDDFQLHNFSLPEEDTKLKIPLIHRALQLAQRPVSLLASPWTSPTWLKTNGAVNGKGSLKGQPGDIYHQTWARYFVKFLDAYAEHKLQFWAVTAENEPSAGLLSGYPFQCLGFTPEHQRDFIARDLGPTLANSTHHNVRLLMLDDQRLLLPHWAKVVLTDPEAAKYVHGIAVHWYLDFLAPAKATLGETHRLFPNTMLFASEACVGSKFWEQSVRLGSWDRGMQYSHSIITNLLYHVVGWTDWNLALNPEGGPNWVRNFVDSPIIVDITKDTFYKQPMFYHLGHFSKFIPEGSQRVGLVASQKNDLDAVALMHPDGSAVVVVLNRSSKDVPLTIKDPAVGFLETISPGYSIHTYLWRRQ
Chain of Cytochrome P450 2C9 (Homo sapiens) (P11712 whole entry, looked up): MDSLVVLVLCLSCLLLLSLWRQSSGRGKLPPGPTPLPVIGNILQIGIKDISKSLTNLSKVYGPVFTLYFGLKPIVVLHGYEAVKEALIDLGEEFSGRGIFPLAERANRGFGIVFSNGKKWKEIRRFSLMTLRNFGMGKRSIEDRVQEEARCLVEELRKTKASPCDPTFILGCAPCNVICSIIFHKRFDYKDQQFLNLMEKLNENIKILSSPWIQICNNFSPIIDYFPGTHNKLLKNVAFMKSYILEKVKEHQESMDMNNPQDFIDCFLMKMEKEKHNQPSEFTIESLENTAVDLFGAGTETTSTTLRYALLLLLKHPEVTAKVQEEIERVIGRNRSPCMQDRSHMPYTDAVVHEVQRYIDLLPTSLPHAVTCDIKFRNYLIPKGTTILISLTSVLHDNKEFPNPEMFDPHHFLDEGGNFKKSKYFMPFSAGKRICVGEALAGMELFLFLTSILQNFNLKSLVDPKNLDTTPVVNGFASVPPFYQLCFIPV
Chain of 3',5'-cyclic-AMP phosphodiesterase 4B (Homo sapiens) (Q07343 whole entry, looked up): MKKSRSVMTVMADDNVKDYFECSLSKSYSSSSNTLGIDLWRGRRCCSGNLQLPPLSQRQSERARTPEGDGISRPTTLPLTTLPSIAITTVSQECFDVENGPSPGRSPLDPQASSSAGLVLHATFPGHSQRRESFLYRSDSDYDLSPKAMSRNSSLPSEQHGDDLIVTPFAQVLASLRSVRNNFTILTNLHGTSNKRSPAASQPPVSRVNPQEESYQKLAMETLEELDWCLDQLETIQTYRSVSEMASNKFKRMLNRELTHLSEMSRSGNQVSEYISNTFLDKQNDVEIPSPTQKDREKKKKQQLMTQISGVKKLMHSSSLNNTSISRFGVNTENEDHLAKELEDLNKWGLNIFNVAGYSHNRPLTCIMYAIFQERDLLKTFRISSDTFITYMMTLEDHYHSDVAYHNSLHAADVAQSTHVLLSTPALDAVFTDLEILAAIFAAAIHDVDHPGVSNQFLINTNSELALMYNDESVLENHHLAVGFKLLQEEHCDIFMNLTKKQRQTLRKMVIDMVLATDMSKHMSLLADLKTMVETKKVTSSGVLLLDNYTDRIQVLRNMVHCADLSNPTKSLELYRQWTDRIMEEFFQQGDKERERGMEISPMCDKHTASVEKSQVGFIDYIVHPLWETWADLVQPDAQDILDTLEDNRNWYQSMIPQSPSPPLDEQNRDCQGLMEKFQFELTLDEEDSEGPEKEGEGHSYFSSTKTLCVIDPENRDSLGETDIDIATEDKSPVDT
Chain of Glucocorticoid receptor (Homo sapiens) (P04150 whole entry, looked up): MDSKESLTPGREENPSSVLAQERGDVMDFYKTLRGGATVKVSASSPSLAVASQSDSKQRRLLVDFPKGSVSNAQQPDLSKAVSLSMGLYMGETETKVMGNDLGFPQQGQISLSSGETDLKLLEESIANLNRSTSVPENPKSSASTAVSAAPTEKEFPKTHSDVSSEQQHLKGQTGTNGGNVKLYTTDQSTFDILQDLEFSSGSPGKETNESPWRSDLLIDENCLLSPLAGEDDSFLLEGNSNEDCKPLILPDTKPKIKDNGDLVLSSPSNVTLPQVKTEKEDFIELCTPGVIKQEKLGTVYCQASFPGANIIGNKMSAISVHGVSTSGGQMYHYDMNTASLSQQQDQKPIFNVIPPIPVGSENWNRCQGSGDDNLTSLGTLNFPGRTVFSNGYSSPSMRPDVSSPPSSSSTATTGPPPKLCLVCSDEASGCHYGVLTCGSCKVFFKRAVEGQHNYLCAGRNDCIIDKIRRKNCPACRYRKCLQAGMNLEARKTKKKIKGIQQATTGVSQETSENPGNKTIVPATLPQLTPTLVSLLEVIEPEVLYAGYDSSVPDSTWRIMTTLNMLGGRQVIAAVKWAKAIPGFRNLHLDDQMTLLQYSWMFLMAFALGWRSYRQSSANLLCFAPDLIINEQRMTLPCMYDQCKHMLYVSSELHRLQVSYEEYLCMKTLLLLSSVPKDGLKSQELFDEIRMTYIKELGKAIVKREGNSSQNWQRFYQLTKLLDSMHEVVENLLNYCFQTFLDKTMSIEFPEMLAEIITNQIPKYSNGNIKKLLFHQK

As to `Oc1ccc(Cc2nccc3cc(O)c(O)cc23)cc1O`, the Potency was above 11.4 µM in experiment [1]; 5.01 µM (active) in [3]; above 46 µM in [6]; above 9.22 µM in experiment [7]; 1.26 µM (active) in [11]. Moreover, the activity change, negative = inhibition was -6.37% in [2] and 7.28% in experiment [4]. In experiment [5], the activity, negative = inhibition was -2.43%. Also, the Potency result in experiment [8], in [9] and in experiment [10] was “inactive” in each case.

Regarding `C[C@H]1O[C@@H](CC(=O)O)Cc2c1c(O)c1c(O)cc(-c3cc(=O)c4c(=O)c5c(c(=O)c=4c3=O)C[C@H](CC(=O)O)O[C@@H]5C)c(O)c1c2O`, the Potency in experiment [1] is above 11.4 µM; in experiment [6], above 46 µM; in experiment [7] it was above 9.22 µM. For the same molecule, the activity change, negative = inhibition in experiment [2] is 13%; in [3], -29.1% [at 2.29 µM]; in experiment [4] it was 9.83%. Moreover, the activity, negative = inhibition in experiment [5] was -5.2%. For the same molecule, the Potency result in experiment [8] and in experiment [9] was “inactive” throughout.

On to `NNC(=O)Cc1cccnc1`, for which the Potency in [1] was above 11.4 µM; in experiment [3], 0.631 µM (active); in experiment [6], above 46 µM; in [7] it was above 9.22 µM; in experiment [12], 3.16 µM (active). The activity change, negative = inhibition in experiment [2] is -8.16%; in [4], 7.3%. Further, the activity, negative = inhibition in [5] was 3.84%. Moreover, the Potency result in [8], in experiment [9], in [10] and in experiment [13] was “inactive” each time.

Consider `Cc1c(Cl)cccc1NC(=O)C[C@H]1Sc2ccccc2NC1=O`, for which the Potency was above 11.4 µM in [1], above 46 µM in experiment [6] and above 9.22 µM in [7]. The values for the activity change, negative = inhibition in experiment [2], in [3] and in [4] were -17.8%, -23.2% [at 2.29 µM] and 7.2%, respectively. Also, the activity, negative = inhibition in experiment [5] was 6.79%. Moreover, the Potency result in experiment [8], in [9], in [10] and in experiment [13] was “inactive” each time.

With `N[C@@H](Cc1ncccn1)C(=O)O`, the Potency in [1] is above 11.4 µM; in [6] it was above 46 µM; in experiment [7], above 9.22 µM. For the same molecule, the activity change, negative = inhibition in [2] was -0.104%; in [4], 3.63%. Also, the Potency entry in experiment [3], in [8], in experiment [9] and in experiment [10] was “inactive” throughout. For the same molecule, in [5], the activity, negative = inhibition is 3.82%.

In the case of `S=C(S)NCCCn1ccnc1`, the Potency was above 11.4 µM in [1]; 3.16 µM (active) in experiment [3]; above 46 µM in [6]; above 9.22 µM in experiment [7]; 2 µM (active) in [10]; 1.58 µM (active) in [12]. For the same molecule, the Potency in [11] was 0.794 µM (active). For the same molecule, the figures for the activity change, negative = inhibition in [2] and in [4] were 7.59% and -2.39%, respectively. The activity, negative = inhibition in experiment [5] is 6.25%. The Potency result in experiment [8], in experiment [9] and in [13] was “inactive” each time.

Consider `O=C(O)c1ccc(Cc2ccccc2C(=O)O)cc1`, for which the Potency was above 11.4 µM in experiment [1], above 46 µM in experiment [6] and above 9.22 µM in [7]. In addition, the activity change, negative = inhibition in [2] was -5.89%; in experiment [4], 5.4%. Also, the Potency entry in experiment [3], in [8] and in experiment [9] was “inactive” throughout. Besides, the activity, negative = inhibition in [5] is -2.65%.

For `CC(CCC(=O)O)(c1cc(Br)c(O)c(Br)c1)c1cc(Br)c(O)c(Br)c1`, the Potency is above 11.4 µM in experiment [1], above 46 µM in experiment [6], above 9.22 µM in experiment [7] and 3.16 µM (active) in experiment [10]. The results for the activity change, negative = inhibition in experiment [2], in experiment [3] and in experiment [4] were 17.5%, -17.9% [at 2.29 µM] and 3.8%, respectively. Also, the activity, negative = inhibition in experiment [5] is 0.505%. Also, the Potency entry in experiment [8] and in experiment [9] was “inactive” throughout.
